# Measurements from PubChem BioAssay (Tox21).
# Inconclusive results are not listed. Entries that show only a call come without a potency. A number with no mark means an inactive call. Calls of active or inactive are those of the source. Unless noted, calls come from the whole dose curve; as a rule, active = well fitted curve in the direction sought with a large enough effect in the repeat runs; inconclusive = weak or mixed curves; inactive = no such curve, though single readings can be large; an effect the other way counts as inactive or inconclusive.
# Key:
# [1] = qHTS assay to identify small molecule antagonists of the peroxisome proliferator-activated receptor gamma (PPARg) signaling pathway - cell viability counter screen (AID 743194); note: nearly all actives have a fitted effect of over 55% in size; note: potency is the fitted concentration of half-maximal effect
# Procedure, shortened: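 Viability was measured as CellTiter-Glo luminescence in GeneBLAzer PPARg UAS-bla HEK293H cells. These cells had been exposed 17 h at 37 C to compounds together with rosiglitazone at 50 nM final, with the beta-lactamase readout taken in the same wells.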
# [2] = qHTS assay for small molecule agonists of the antioxidant response element (ARE) signaling pathway (AID 743202; active = well fitted activation curve with a large enough effect in the signal ratio in the repeat runs, not every such curve was filed as active; the % refers to the signal ratio; note: potency is the fitted concentration of half-maximal effect)
# Procedure, shortened: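 An ARE-responsive beta-lactamase gene stably integrated in HepG2 cells serves as reporter. After 5 h plating and 16 h compound incubation at 37 C, fluorescence of the B/G FRET substrate was measured.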
# [3] = qHTS assay for small molecule agonists of the antioxidant response element (ARE) signaling pathway - cell viability counter screen (AID 743203; calls by dose curve; note: nearly all actives have a fitted effect of over 55% in size; note: potency is the fitted concentration of half-maximal effect)
# Procedure, shortened: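 HepG2 cells carrying ARE-driven beta-lactamase; 2,000 cells/well; 5 hrs plating; compound pinned from DMSO; 16 hrs 37C/5% CO2; CellTiter-Glo added; 30 min RT; luminescence.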
# [4] = qHTS assay for small molecule activators of the heat shock response signaling pathway - cell viability counter screen (AID 743209); note: nearly all actives have a fitted effect of over 50% in size
# Procedure, shortened: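 Luminescence from CellTiter-Glo, added after the beta-lactamase FRET read, gave the viability signal. Cells were HSE-bla HeLa treated with DMSO-dissolved compounds for 5 h at 37 C following overnight plating.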
# [5] = qHTS assay for small molecule activators of the heat shock response signaling pathway (AID 743210; active = well fitted activation curve with a large enough effect in the signal ratio in the repeat runs, with a control signal flat, not every such curve was filed as active; the % refers to the signal ratio;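 note: HeLa cells with beta-lactamase reporter driven by heat shock elements; series mostly up to about 63 µM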)
# Procedure, shortened: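 In HSE-bla HeLa cells, 5 h compound incubation (37 C) precedes addition of LiveBLAzer B/G substrate; after 2.5 h at room temperature, fluorescence intensity indicates reporter induction.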
# [6] = qHTS assay to identify small molecule agonists of the peroxisome proliferator-activated receptor delta (PPARd) signaling pathway - cell viability counter screen (AID 743211); note: nearly all actives have a fitted effect of over 55% in size
# Procedure, shortened: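 HEK293H PPARd-bla, 3000 cells/well; 5 h preincubation 37C/5% CO2; cpd in DMSO, 17 h 37C; B/G FRET substrate 2 h RT; CellTiter-Glo 30 min RT, luminescence.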
# [7] = target: Peroxisome proliferator-activated receptor delta (Homo sapiens) (UniProt Q03181); assay: qHTS assay to identify small molecule agonists of the peroxisome proliferator-activated receptor delta (PPARd) signaling pathway (AID 743212; calls by dose curve)
# Procedure, shortened: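 HEK293H UAS-bla reporter cells, human PPARd system; compounds delivered in DMSO after 5 h plating, then at 37 C. Beta-lactamase FRET read, 2 h RT substrate step.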
# [8] = qHTS assay to identify small molecule antagonists of the peroxisome proliferator-activated receptor delta (PPARd) signaling pathway - cell viability counter screen (AID 743213); note: nearly all actives have a fitted effect of over 50% in size
# Procedure, shortened: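 Agonist-stimulated (L165041, 300 nM final) HEK293H PPARd UAS-bla cells are exposed to compounds for 17 h at 37 C, and ATP-based luminescence (CellTiter-Glo) from the same wells reports cytotoxicity.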
# [9] = target: Peroxisome proliferator-activated receptor delta (Homo sapiens) (UniProt Q03181); assay: qHTS assay to identify small molecule antagonists of the peroxisome proliferator-activated receptor delta (PPARd) signaling pathway (AID 743215; active = well fitted inhibition curve with a large enough effect in the signal ratio in the repeat runs, not every such curve was filed as active; the % refers to the signal ratio; note: potency is the fitted concentration of half-maximal effect)
# Procedure, shortened: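 Read-out is beta-lactamase FRET fluorescence, measured 2 h after substrate addition at room temperature. Beforehand, UAS-bla HEK293H cells carrying the PPARd reporter were exposed to compounds with L165041 at 300 nM final for 17 h at 37 C.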
# [10] = target: Vitamin D3 receptor (Homo sapiens) (UniProt P11473); assay: qHTS assay to identify small molecule agonists of the vitamin D receptor (VDR) signaling pathway (AID 743222; calls by dose curve)
# Procedure, shortened: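 VDR-bla cells, 2,000/well; 4 h preincubation 37C; cpd (DMSO) 16 h; LiveBLAzer B/G substrate 2 h RT; fluorescence intensity read.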
# [11] = target: Vitamin D3 receptor (Homo sapiens) (UniProt P11473); assay: qHTS assay to identify small molecule antagonists of the vitamin D receptor (VDR) signaling pathway (AID 743223; active = well fitted inhibition curve with a large enough effect in the signal ratio in the repeat runs, not every such curve was filed as active; the % refers to the signal ratio)
# Procedure, shortened: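 Antagonist mode uses 1alpha,25-dihydroxyvitamin D3 at 3 nM final as stimulus. VDR-bla cells receive compounds in DMSO, incubate 16 h at 37C, then a beta-lactamase FRET substrate for 2 h at room temperature before fluorescence measurement.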
# [12] = qHTS assay to identify small molecule agonists of the vitamin D receptor (VDR) signaling pathway - cell viability counter screen (AID 743224); note: series mostly up to about 63 µM; nearly all actives have a fitted effect of over 50% in size
# Procedure, shortened: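 Luminescence from CellTiter-Glo, read after 30 min at room temperature, reports viability of VDR-bla cells treated with compounds for 16 h at 37C in the wells used for the beta-lactamase FRET read.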
# [13] = target: Peroxisome proliferator-activated receptor gamma (Homo sapiens) (UniProt P37231); assay: qHTS assay to identify small molecule agonists of the peroxisome proliferator-activated receptor gamma (PPARg) signaling pathway (AID 743094; active = well fitted activation curve with a large enough effect in the signal ratio in the repeat runs, not every such curve was filed as active; the % refers to the signal ratio)
# Procedure, shortened: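 Beta-lactamase FRET fluorescence was the read-out after a 1 h room-temperature substrate step, following 17 h compound treatment at 37C of HEK293H cells expressing a UAS-driven bla reporter responsive to PPARg.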
# [14] = target: Peroxisome proliferator-activated receptor gamma (Homo sapiens) (UniProt P37231); assay: qHTS assay to identify small molecule antagonists of the peroxisome proliferator-activated receptor gamma (PPARg) signaling pathway (AID 743191; calls by dose curve; note: nearly all actives have a fitted effect of over 30% in size; note: potency is the fitted concentration of half-maximal effect)
# Procedure, shortened: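 Beta-lactamase reporter under UAS control in HEK293H PPARg-bla cells; compound treatment 17 h at 37C. Read-out: fluorescence intensity after 1 h room-temperature incubation with LiveBLAzer B/G FRET substrate.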
# [15] = target: Bile acid receptor (Homo sapiens) (UniProt Q96RI1); assay: qHTS assay to identify small molecule antagonists of the farnesoid-X-receptor (FXR) signaling pathway (AID 743217; active = well fitted inhibition curve with a large enough effect in the signal ratio in the repeat runs, not every such curve was filed as active; the % refers to the signal ratio)
# Procedure, shortened: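 HEK 293T FXR-UAS-bla, 5000 cells/well; compound + CDCA 50 uM final; 16 h, 37 °C; B/G FRET substrate 2 h RT; fluorescence.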
# [16] = qHTS assay to identify small molecule agonists of the farnesoid-X-receptor (FXR) signaling pathway - cell viability counter screen (AID 743218); note: nearly all actives have a fitted effect of over 45% in size
# Procedure, shortened: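 HEK 293T FXR-bla cells; 5 h pre-incubation, 16 h compound exposure at 37 C; LiveBLAzer substrate 2 h RT, then CellTiter-Glo 30 min RT, luminescence.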
# [17] = target: Bile acid receptor (Homo sapiens) (UniProt Q96RI1); assay: qHTS assay to identify small molecule agonists of the farnesoid-X-receptor (FXR) signaling pathway (AID 743220; active = well fitted activation curve with a large enough effect in the signal ratio in the repeat runs, not every such curve was filed as active; the % refers to the signal ratio)
# Procedure, shortened: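 Beta-lactamase reporter under UAS control in GeneBLAzer FXR HEK 293T cells (5000/well) measured with LiveBLAzer FRET substrate after 2 h at room temperature. Compound exposure lasted 16 h at 37C.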
# [18] = qHTS assay to identify small molecule antagonists of the farnesoid-X-receptor (FXR) signaling pathway - cell viability counter screen (AID 743221; active = well fitted cell-killing curve with a large enough effect in the repeat runs, not every such curve was filed as active; note: nearly all actives have a fitted effect of over 50% in size)
# Procedure, shortened: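 Luminescence from CellTiter-Glo measures cytotoxicity in GeneBLAzer FXR-UAS-bla HEK 293T cells. Cells were exposed to compounds with 50 uM chenodeoxycholic acid (final) for 16 h at 37 C, in wells also used for the reporter readout.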
# [19] = qHTS assay to identify small molecule that activate the aryl hydrocarbon receptor (AhR) signaling pathway - cell viability counter screen (AID 743086);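 note: HepG2 liver cells carrying the AhR DRE luciferase reporter; series mostly up to about 70 µM; nearly all actives have a fitted effect of over 45% in size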
# Procedure, shortened: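 Cytotoxicity counter screen: CellTiter-Fluor signal (30 min, 37 C) in 4000 HepG2 cells/well carrying the DRE-luciferase reporter, following 24 h compound exposure at 37 C.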
# Peroxisome proliferator-activated receptor gamma (Homo sapiens), sequence (P37231 whole entry, looked up): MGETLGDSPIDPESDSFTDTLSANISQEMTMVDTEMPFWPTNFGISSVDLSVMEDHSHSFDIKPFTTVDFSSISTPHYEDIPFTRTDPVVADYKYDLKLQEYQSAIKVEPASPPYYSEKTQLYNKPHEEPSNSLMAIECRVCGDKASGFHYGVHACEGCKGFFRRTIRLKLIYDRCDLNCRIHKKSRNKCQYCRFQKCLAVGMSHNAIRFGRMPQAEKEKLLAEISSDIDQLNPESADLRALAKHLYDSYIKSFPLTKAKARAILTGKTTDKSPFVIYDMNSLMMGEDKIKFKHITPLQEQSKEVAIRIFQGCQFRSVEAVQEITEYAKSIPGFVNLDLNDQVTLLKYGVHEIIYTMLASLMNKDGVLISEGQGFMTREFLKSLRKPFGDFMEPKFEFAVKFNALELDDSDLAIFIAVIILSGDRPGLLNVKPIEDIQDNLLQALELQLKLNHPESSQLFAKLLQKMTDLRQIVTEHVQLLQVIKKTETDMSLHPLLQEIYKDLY
# Peroxisome proliferator-activated receptor delta (Homo sapiens), sequence (Q03181 whole entry, looked up): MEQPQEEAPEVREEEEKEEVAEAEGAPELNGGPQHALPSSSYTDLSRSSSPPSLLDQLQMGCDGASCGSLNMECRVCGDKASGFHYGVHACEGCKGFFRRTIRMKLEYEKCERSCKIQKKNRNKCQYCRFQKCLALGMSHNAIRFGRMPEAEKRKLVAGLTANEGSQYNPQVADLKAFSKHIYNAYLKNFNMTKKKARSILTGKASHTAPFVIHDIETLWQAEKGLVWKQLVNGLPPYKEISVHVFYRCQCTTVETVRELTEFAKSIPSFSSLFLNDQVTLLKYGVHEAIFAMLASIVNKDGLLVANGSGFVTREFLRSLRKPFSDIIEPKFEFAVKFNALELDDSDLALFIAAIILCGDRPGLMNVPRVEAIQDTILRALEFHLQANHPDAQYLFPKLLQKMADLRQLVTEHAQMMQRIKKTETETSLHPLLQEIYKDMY
# Bile acid receptor (Homo sapiens), sequence (Q96RI1 whole entry, looked up): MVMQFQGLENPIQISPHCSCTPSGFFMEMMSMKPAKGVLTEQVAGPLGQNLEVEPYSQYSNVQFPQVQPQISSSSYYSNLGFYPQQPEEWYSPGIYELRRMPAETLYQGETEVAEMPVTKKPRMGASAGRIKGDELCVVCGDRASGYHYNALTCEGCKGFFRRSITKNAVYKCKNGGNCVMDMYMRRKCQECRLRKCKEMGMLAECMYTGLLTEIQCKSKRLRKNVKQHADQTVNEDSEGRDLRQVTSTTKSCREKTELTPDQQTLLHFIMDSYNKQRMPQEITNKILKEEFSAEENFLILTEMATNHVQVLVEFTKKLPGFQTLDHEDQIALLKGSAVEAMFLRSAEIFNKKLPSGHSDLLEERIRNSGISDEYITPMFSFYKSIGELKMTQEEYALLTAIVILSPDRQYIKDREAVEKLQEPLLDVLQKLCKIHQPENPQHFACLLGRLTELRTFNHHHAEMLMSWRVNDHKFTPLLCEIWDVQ
# Vitamin D3 receptor (Homo sapiens), sequence (P11473 whole entry, looked up): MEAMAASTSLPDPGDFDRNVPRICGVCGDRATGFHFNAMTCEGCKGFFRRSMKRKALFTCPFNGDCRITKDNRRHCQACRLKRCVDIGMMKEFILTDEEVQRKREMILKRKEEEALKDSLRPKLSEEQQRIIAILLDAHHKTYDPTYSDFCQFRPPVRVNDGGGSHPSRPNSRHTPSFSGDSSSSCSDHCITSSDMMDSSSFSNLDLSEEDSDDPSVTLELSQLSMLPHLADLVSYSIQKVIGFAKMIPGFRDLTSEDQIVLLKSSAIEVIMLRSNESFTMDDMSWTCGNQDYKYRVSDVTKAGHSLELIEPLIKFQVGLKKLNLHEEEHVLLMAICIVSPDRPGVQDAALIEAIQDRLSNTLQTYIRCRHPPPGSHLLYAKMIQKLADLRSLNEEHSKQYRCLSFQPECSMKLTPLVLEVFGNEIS
smiles,measurement,setting,value
CCN(CC)CC(=O)Nc1c(C)cccc1C(=O)OC,Potency,[1],inactive
same,Potency,[2],inactive
same,Potency,[3],inactive
same,Potency,[4],inactive
same,Potency,[5],inactive
same,Potency,[6],inactive
same,outcome,[7],inactive
same,Potency,[8],inactive
same,Potency,[9],inactive
same,outcome,[10],inactive
same,outcome,[11],inactive
same,Potency,[12],inactive
Nc1ccc(S(=O)(=O)NCc2ccccc2)cc1,outcome,[13],inactive
same,Potency,[14],inactive
same,Potency,[1],inactive
same,Potency,[2],inactive
same,Potency,[3],inactive
same,Potency,[4],inactive
same,Potency,[5],inactive
same,Potency,[6],inactive
same,outcome,[7],inactive
same,Potency,[9],inactive
same,outcome,[15],inactive
same,Potency,[16],inactive
same,Potency,[17],inactive
same,Potency,[18],inactive
same,outcome,[10],inactive
same,Potency,[12],inactive
CCCCCCCC/C=C/C(=O)O,Potency,[1],inactive
same,Potency,[2],inactive
same,Potency,[4],inactive
same,Potency,[5],inactive
same,Potency,[8],inactive
same,Potency,[16],inactive
same,Potency,[18],inactive
same,outcome,[10],inactive
same,outcome,[11],inactive
same,Potency,[12],inactive
Cc1cc([N+](=O)[O-])ccc1N,outcome,[13],inactive
same,Potency,[1],inactive
same,Potency,[2],inactive
same,Potency,[3],inactive
same,Potency,[4],inactive
same,Potency,[6],inactive
same,outcome,[7],inactive
same,Potency,[8],inactive
same,Potency,[9],inactive
same,outcome,[15],inactive
same,Potency,[16],inactive
same,Potency,[18],inactive
same,outcome,[10],inactive
same,outcome,[11],inactive
same,Potency,[12],inactive
CC(CN(CCN(CC(C)OCCO)CC(C)OCCO)CC(C)OCCO)OCCO (stereo not given),Potency,[19],inactive
same,outcome,[13],inactive
same,Potency,[1],37.5 µM (active)
same,Potency,[3],33.1 µM (active)
same,Potency,[4],inactive
same,Potency,[5],inactive
same,Potency,[6],inactive
same,outcome,[7],inactive
same,Potency,[9],inactive
same,Potency,[16],inactive
same,outcome,[10],inactive
same,outcome,[11],inactive
same,Potency,[12],inactive
COC(=O)Nc1nc2ccc(C(=O)C3CC3)cc2[nH]1,Potency,[1],inactive
same,Potency,[2],inactive
same,Potency,[4],inactive
same,Potency,[6],inactive
same,Potency,[8],inactive
same,Potency,[9],inactive
same,Potency,[16],inactive
same,Potency,[18],inactive
same,Potency,[12],inactive
CCOC(=O)N1CCC(Nc2ccc(Cl)cc2N)CC1,Potency,[1],inactive
same,Potency,[2],7.5 µM (active)
same,Potency,[3],inactive
same,Potency,[4],inactive
same,Potency,[6],inactive
same,Potency,[8],inactive
same,Potency,[16],inactive
same,Potency,[18],inactive
same,outcome,[11],inactive
same,Potency,[12],inactive
O=C(O)c1cccc(Oc2ccccc2)c1,Potency,[19],inactive
same,Potency,[14],inactive
same,Potency,[1],inactive
same,Potency,[2],inactive
same,Potency,[3],inactive
same,Potency,[5],inactive
same,Potency,[8],inactive
same,Potency,[9],inactive
same,Potency,[16],inactive
same,Potency,[18],inactive
same,outcome,[11],inactive
same,Potency,[12],inactive
CCCCOCCOC(=O)c1cccnc1,Potency,[14],inactive
same,Potency,[1],inactive
same,Potency,[2],inactive
same,Potency,[3],inactive
same,Potency,[4],inactive
same,Potency,[5],inactive
same,Potency,[6],inactive
same,outcome,[7],inactive
same,Potency,[8],inactive
same,Potency,[9],inactive
same,Potency,[18],inactive
same,Potency,[12],inactive
BrC(Br)C(Br)Br,Potency,[19],inactive
same,outcome,[13],inactive
same,Potency,[1],inactive
same,Potency,[2],inactive
same,Potency,[3],inactive
same,Potency,[5],inactive
same,Potency,[6],inactive
same,outcome,[7],inactive
same,Potency,[9],inactive
same,Potency,[16],inactive
same,Potency,[18],inactive
same,outcome,[10],inactive
same,outcome,[11],inactive
same,Potency,[12],inactive
CCN(CC)c1cccc(O)c1,Potency,[19],inactive
same,outcome,[13],inactive
same,Potency,[1],inactive
same,Potency,[3],inactive
same,Potency,[5],inactive
same,Potency,[6],inactive
same,Potency,[9],inactive
same,Potency,[16],inactive
same,Potency,[18],inactive
same,Potency,[12],inactive
CCC(=O)OCc1ccc(OC)cc1,Potency,[19],inactive
same,Potency,[1],inactive
same,Potency,[3],inactive
same,Potency,[4],inactive
same,Potency,[6],inactive
same,outcome,[7],inactive
same,Potency,[8],inactive
same,Potency,[9],inactive
same,outcome,[15],inactive
same,Potency,[16],inactive
same,Potency,[18],inactive
same,outcome,[10],inactive
same,outcome,[11],inactive
same,Potency,[12],inactive
CCC1CCC(CCC(=O)O)C1 (stereo not given),Potency,[19],inactive
same,Potency,[1],inactive
same,Potency,[3],inactive
same,Potency,[4],inactive
same,Potency,[6],inactive
same,Potency,[8],inactive
same,outcome,[15],inactive
same,Potency,[16],inactive
same,Potency,[17],inactive
same,Potency,[18],inactive
same,outcome,[11],inactive
same,Potency,[12],inactive
COc1ccc(/C=C/C(=O)c2ccc(OC)cc2OC)cc1,outcome,[13],inactive
same,Potency,[14],9.44 µM (active)
same,Potency,[1],inactive
same,Potency,[3],inactive
same,Potency,[4],inactive
same,Potency,[6],inactive
same,outcome,[7],inactive
same,Potency,[9],11.9 µM (active)
same,Potency,[16],inactive
same,Potency,[18],inactive
same,outcome,[10],inactive
same,Potency,[12],inactive
CC1=CC[C@@H]2C[C@H]1C2(C)C,Potency,[19],inactive
same,outcome,[13],inactive
same,"activity change, negative = cytotoxicity",[1],-33.5% [at 13.2 µM]
same,activation,[2],-11.5% [at 18.1 µM]
same,"viability change, negative = cytotoxic",[3],-20.1% [at 18.1 µM]
same,"activity change, negative = cytotoxicity",[6],-15.6% [at 13.2 µM]
same,activation,[7],0.18% [at 13.2 µM]
same,"viability change, negative = cytotoxic",[8],-2.53% [at 13.7 µM]
same,"viability change, negative = cytotoxic",[16],17.4% [at 13.2 µM]
same,activation,[10],-15.3% [at 13.4 µM]
same,"activity change, negative = cytotoxicity",[12],3.15% [at 13.2 µM]
CC(CCc1ccc(O)cc1)NCCc1ccc(O)c(O)c1 (stereo not given),Potency,[14],inactive
same,Potency,[1],inactive
same,Potency,[3],inactive
same,Potency,[5],inactive
same,outcome,[7],inactive
same,Potency,[9],inactive
same,outcome,[15],inactive
same,Potency,[16],inactive
same,Potency,[17],inactive
same,Potency,[18],inactive
same,Potency,[12],inactive
C=C(C)c1ccccc1,Potency,[19],inactive
same,Potency,[1],inactive
same,Potency,[2],inactive
same,Potency,[3],inactive
same,Potency,[4],inactive
same,Potency,[5],inactive
same,Potency,[6],inactive
same,outcome,[7],inactive
same,Potency,[8],inactive
same,Potency,[9],inactive
same,outcome,[15],inactive
same,Potency,[16],inactive
same,Potency,[17],inactive
same,Potency,[18],inactive
same,outcome,[10],inactive
same,outcome,[11],inactive
same,Potency,[12],inactive
